# Measured values taken from the supplement of paper PMC8728848.
# This is one part of a sample in which the strongest signals are shown more often than they occur.
# B1: Mg1lysM (Mycosphaerella graminicola) (protein)
# chain: QRNPITITPQFDCGATNSQQYVARSGDTLTKIAQEIYHDVVGVCDIARANNLADPNRIDAGTPYTIPINCQTYDRNSCL
# Legend:
# Assay in all cases: glycan array binding signal (z-score within array); higher = stronger binding
# Conditions in all cases: glycan notation: IUPAC condensed, linker removed
# [1] = molecular target: Fuc(a1-2)Gal(b1-3)GlcNAc(b1-3)Gal(b1-4)Glc
# Outline: (§1)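 The Consortium for Functional Glycomics database supplied 3228 glycan arrays, of which those lacking an available protein sequence were dropped. The binding signal, a within-array Z-score, was averaged across arrays of the same protein sequence and across linkers. Negative scores can be read as non-binding.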
# [2] = molecular target: Fuc(a1-2)Gal(b1-3)[Fuc(a1-4)]GlcNAc(b1-3)[Gal(b1-4)GlcNAc(b1-6)]Gal(b1-4)Glc
# Outline: as §1
# Fuc(a1-2)Gal(b1-4)Glc = molecular target: Fuc(a1-2)Gal(b1-4)Glc
# Outline: as §1
# [3] = molecular target: Fuc(a1-2)Gal(b1-4)GlcNAc(b1-3)Gal(b1-4)GlcNAc(b1-2)Man(a1-3)[Fuc(a1-2)Gal(b1-4)GlcNAc(b1-3)Gal(b1-4)GlcNAc(b1-2)Man(a1-6)]Man(b1-4)GlcNAc(b1-4)GlcNAc
# Outline: as §1
# [4] = molecular target: Fuc(a1-2)Gal(b1-4)[Fuc(a1-3)]GlcNAc(b1-2)Man(a1-3)[Fuc(a1-2)Gal(b1-4)[Fuc(a1-3)]GlcNAc(b1-2)Man(a1-6)]Man(b1-4)GlcNAc(b1-4)[Fuc(a1-6)]GlcNAc
# Outline: as §1
# [5] = molecular target: Fuc(a1-2)Gal3S(b1-4)GlcNAc
# Outline: as §1
# [6] = molecular target: Fuc(a1-2)[GalNAc(a1-3)]Gal(b1-4)GlcNAc(b1-2)Man(a1-3)[Fuc(a1-2)[GalNAc(a1-3)]Gal(b1-4)GlcNAc(b1-2)Man(a1-6)]Man(b1-4)GlcNAc(b1-4)[Fuc(a1-6)]GlcNAc
# Outline: as §1
# [7] = molecular target: Fuc(a1-3)[Gal3S(b1-4)]GlcNAc
# Outline: as §1
# Fuc(a1-4)GlcNAc = molecular target: Fuc(a1-4)GlcNAc
# Outline: as §1
# Gal(a1-3)Gal = molecular target: Gal(a1-3)Gal
# Outline: as §1
# [8] = molecular target: Gal(a1-3)Gal(b1-3)[Fuc(a1-4)]GlcNAc(b1-2)Man(a1-3)[Gal(a1-3)Gal(b1-3)[Fuc(a1-4)]GlcNAc(b1-2)Man(a1-6)]Man(b1-4)GlcNAc(b1-4)GlcNAc
# Outline: as §1
# [9] = molecular target: Gal(a1-4)Gal(b1-4)GlcNAc(b1-2)Man(a1-3)[Gal(a1-4)Gal(b1-4)GlcNAc(b1-2)Man(a1-6)]Man(b1-4)GlcNAc(b1-4)GlcNAc
# Outline: as §1
# Gal(a1-6)Glc = molecular target: Gal(a1-6)Glc
# Outline: as §1
# Gal(b1-3)Gal = molecular target: Gal(b1-3)Gal
# Outline: as §1
# [10] = molecular target: Gal(b1-3)GlcNAc(b1-2)Man(a1-3)[GlcNAc(b1-4)][Gal(b1-3)GlcNAc(b1-2)Man(a1-6)]Man(b1-4)GlcNAc(b1-4)GlcNAc
# Outline: as §1
# [11] = molecular target: Gal(b1-3)GlcNAc(b1-3)Gal(b1-4)GlcNAc(b1-2)[Gal(b1-3)GlcNAc(b1-3)Gal(b1-4)GlcNAc(b1-6)]Man(a1-6)[Gal(b1-3)GlcNAc(b1-3)Gal(b1-4)GlcNAc(b1-2)Man(a1-3)]Man(b1-4)GlcNAc(b1-4)[Fuc(a1-6)]GlcNAc
# Outline: as §1
# [12] = molecular target: Gal(b1-3)GlcNAc(b1-6)[Gal(b1-3)]GalNAc
# Outline: as §1
# [13] = molecular target: Gal(b1-4)GlcNAc(b1-2)Man(a1-6)Man(b1-4)GlcNAc(b1-4)GlcNAc
# Outline: as §1
# Gal6S(b1-4)GlcNAc = molecular target: Gal6S(b1-4)GlcNAc
# Outline: as §1
# GalNAc(a1-3)GalNAc = molecular target: GalNAc(a1-3)GalNAc
# Outline: as §1
# [14] = molecular target: GalNAc3S(b1-4)[Fuc(a1-3)]GlcNAc
# Outline: as §1
# [15] = molecular target: Glc(a1-4)Glc(a1-4)Glc(a1-4)Glc
# Outline: as §1
# GlcA(b1-6)Gal = molecular target: GlcA(b1-6)Gal
# Outline: as §1
# [16] = molecular target: GlcNAc(a1-4)Gal(b1-4)GlcNAc(b1-3)Gal(b1-4)Glc
# Outline: as §1
# [17] = molecular target: GlcNAc(b1-2)Man(a1-3)[GlcNAc(b1-2)Man(a1-6)]Man(b1-4)GlcNAc(b1-4)GlcNAc
# Outline: as §1
# [18] = molecular target: GlcNAc(b1-2)[GlcNAc(b1-4)]Man(a1-3)[GlcNAc(b1-4)][GlcNAc(b1-2)[GlcNAc(b1-6)]Man(a1-6)]Man(b1-4)GlcNAc(b1-4)[Fuc(a1-6)]GlcNAc
# Outline: as §1
# [19] = molecular target: GlcNAc(b1-3)Gal(b1-4)GlcNAc(b1-2)[GlcNAc(b1-3)Gal(b1-4)GlcNAc(b1-6)]Man(a1-6)[GlcNAc(b1-3)Gal(b1-4)GlcNAc(b1-2)Man(a1-3)]Man(b1-4)GlcNAc(b1-4)GlcNAc
# Outline: as §1
# [20] = molecular target: GlcNAc(b1-3)Gal(b1-4)GlcNAc(b1-3)Gal(b1-4)GlcNAc(b1-3)Gal(b1-4)GlcNAc(b1-2)Man(a1-3)[GlcNAc(b1-3)Gal(b1-4)GlcNAc(b1-3)Gal(b1-4)GlcNAc(b1-3)Gal(b1-4)GlcNAc(b1-2)Man(a1-6)]Man(b1-4)GlcNAc(b1-4)[Fuc(a1-6)]GlcNAc
# Outline: as §1
# GlcNAc(b1-3)Man = molecular target: GlcNAc(b1-3)Man
# Outline: as §1
# [21] = molecular target: GlcNAc(b1-4)GlcNAc(b1-4)GlcNAc
# Outline: as §1
# [22] = molecular target: GlcNAc(b1-4)GlcNAc(b1-4)GlcNAc(b1-4)GlcNAc(b1-4)GlcNAc
# Outline: as §1
# [23] = molecular target: GlcNAc(b1-4)GlcNAc(b1-4)GlcNAc(b1-4)GlcNAc(b1-4)GlcNAc(b1-4)GlcNAc
# Outline: as §1
# [24] = molecular target: Kdn(a2-3)Gal(b1-4)[Fuc(a1-3)]GlcNAc
# Outline: as §1
# [25] = molecular target: Neu5Ac(a2-3)Gal(b1-3)GlcNAc(b1-2)Man(a1-3)[GlcNAc(b1-4)][Neu5Ac(a2-3)Gal(b1-3)GlcNAc(b1-2)Man(a1-6)]Man(b1-4)GlcNAc(b1-4)GlcNAc
# Outline: as §1
# [26] = molecular target: Neu5Ac(a2-3)Gal(b1-3)GlcNAc(b1-2)[Neu5Ac(a2-3)Gal(b1-3)GlcNAc(b1-4)]Man(a1-6)[Neu5Ac(a2-3)Gal(b1-3)GlcNAc(b1-2)Man(a1-3)]Man(b1-4)GlcNAc(b1-4)GlcNAc
# Outline: as §1
# [27] = molecular target: Neu5Ac(a2-3)Gal(b1-3)[Fuc(a1-4)]GlcNAc
# Outline: as §1
# [28] = molecular target: Neu5Ac(a2-3)Gal(b1-4)GlcNAc(b1-2)Man(a1-3)[GlcNAc(b1-4)][Neu5Ac(a2-3)Gal(b1-4)GlcNAc(b1-2)Man(a1-6)]Man(b1-4)GlcNAc(b1-4)GlcNAc
# Outline: as §1
# [29] = molecular target: Neu5Ac(a2-3)Gal(b1-4)GlcNAc(b1-6)[Neu5Ac(a2-3)Gal(b1-3)]GalNAc
# Outline: as §1
# [30] = molecular target: Neu5Ac(a2-3)Gal(b1-4)GlcNAc6S
# Outline: as §1
# [31] = molecular target: Neu5Ac(a2-6)Gal(b1-4)GlcNAc(b1-2)Man(a1-3)[GlcNAc(b1-2)Man(a1-6)]Man(b1-4)GlcNAc(b1-4)GlcNAc
# Outline: as §1
# [32] = molecular target: Neu5Ac(a2-6)Gal(b1-4)GlcNAc(b1-3)Gal(b1-4)GlcNAc(b1-3)GalNAc
# Outline: as §1
# [33] = molecular target: Neu5Ac(a2-6)Gal(b1-4)GlcNAc(b1-3)GalNAc
# Outline: as §1
# [34] = molecular target: Neu5Ac(a2-6)GalNAc(b1-4)GlcNAc
# Outline: as §1
# [35] = molecular target: Neu5Ac(a2-6)GlcNAc(b1-4)GlcNAc(b1-4)GlcNAc
# Outline: as §1
# Neu5Ac(b2-6)GalNAc = molecular target: Neu5Ac(b2-6)GalNAc
# Outline: as §1
# [36] = molecular target: Neu5Gc(a2-3)Gal(b1-3)GlcNAc
# Outline: as §1
# [37] = molecular target: Neu5Gc(a2-8)Neu5Gc(a2-6)Gal(b1-4)GlcNAc
# Outline: as §1
binder,measurement,setting,value
B1,glycan array binding signal (z-score),[1],-0.073
same,glycan array binding signal (z-score),[2],-0.074
same,glycan array binding signal (z-score),Fuc(a1-2)Gal(b1-4)Glc,-0.06
same,glycan array binding signal (z-score),[3],-0.081
same,glycan array binding signal (z-score),[4],0.076
same,glycan array binding signal (z-score),[5],-0.038
same,glycan array binding signal (z-score),[6],-0.079
same,glycan array binding signal (z-score),[7],-0.075
same,glycan array binding signal (z-score),Fuc(a1-4)GlcNAc,-0.078
same,glycan array binding signal (z-score),Gal(a1-3)Gal,-0.086
same,glycan array binding signal (z-score),[8],-0.048
same,glycan array binding signal (z-score),[9],-0.061
same,glycan array binding signal (z-score),Gal(a1-6)Glc,-0.075
same,glycan array binding signal (z-score),Gal(b1-3)Gal,-0.061
same,glycan array binding signal (z-score),[10],0.125
same,glycan array binding signal (z-score),[11],0.02
same,glycan array binding signal (z-score),[12],-0.054
same,glycan array binding signal (z-score),[13],-0.083
same,glycan array binding signal (z-score),Gal6S(b1-4)GlcNAc,-0.051
same,glycan array binding signal (z-score),GalNAc(a1-3)GalNAc,0.308
same,glycan array binding signal (z-score),[14],0.01
same,glycan array binding signal (z-score),[15],-0.073
same,glycan array binding signal (z-score),GlcA(b1-6)Gal,-0.062
same,glycan array binding signal (z-score),[16],-0.084
same,glycan array binding signal (z-score),[17],-0.057
same,glycan array binding signal (z-score),[18],-0.071
same,glycan array binding signal (z-score),[19],-0.06
same,glycan array binding signal (z-score),[20],-0.081
same,glycan array binding signal (z-score),GlcNAc(b1-3)Man,-0.057
same,glycan array binding signal (z-score),[21],16.5
same,glycan array binding signal (z-score),[22],11.9
same,glycan array binding signal (z-score),[23],7.47
same,glycan array binding signal (z-score),[24],-0.081
same,glycan array binding signal (z-score),[25],-0.076
same,glycan array binding signal (z-score),[26],0.149
same,glycan array binding signal (z-score),[27],-0.096
same,glycan array binding signal (z-score),[28],-0.076
same,glycan array binding signal (z-score),[29],-0.062
same,glycan array binding signal (z-score),[30],-0.075
same,glycan array binding signal (z-score),[31],-0.054
same,glycan array binding signal (z-score),[32],-0.091
same,glycan array binding signal (z-score),[33],-0.076
same,glycan array binding signal (z-score),[34],0.004
same,glycan array binding signal (z-score),[35],4.06
same,glycan array binding signal (z-score),Neu5Ac(b2-6)GalNAc,-0.076
same,glycan array binding signal (z-score),[36],-0.04
same,glycan array binding signal (z-score),[37],-0.072
